Rows were chosen to be rich in hits. Some 1.6% of all compounds tested hit in one or more screens of this group.
PABP polyA inh: PABP-poly(A) binding inhibition; P11940; PABP-poly(A) RNA binding, fluorescence polarization; calls only at 35 µM; 290,000 compounds, 1% hits; AID 2014;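 also: calls also rest on retests at 20 µM and on dose response follow-up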
PERK inhibitor: human PERK inhibition, primary cell-based screen; CHO PERK-DD fusion, SEAP luminescence translation reporter; inhibition, % at 5.6 µM; 220,000 compounds, 0.17% hits; AID 1416;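 active = inhibition above the mean inhibition of all tested compounds plus 3 SD, set separately per screening campaign, cut at about 2.9% in these data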;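 also: PERK kinase domain activated by AP20187 dimerizer at 100 nM; 0% = DMSO with dimerizer and 100% = rapamycin at 8.4 µM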
eIF4H inh: inhibitors of RNA binding by human eIF4H. eIF4H fluorescence polarization binding assay. inhibition, % at 35 µM. 290,000 compounds, 0.94% hits;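 also: calls also rest on retests at 20 µM and on dose response follow-up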
eIF4E 4G PPI: eIF4E/eIF4G interaction inhibition in translation initiation. inhibition, % at 21.7 µM. 220,000 compounds, 0.37% hits. AID 782. TR-FRET eIF4E-eIF4GI(517-606) binding, 2 h;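 active = inhibition above about 30%, limit read from the data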;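 also: 0% = full FRET control wells and 100% = background wells lacking eIF4GI fragment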
PABP1 MLLE inh: blocks PAM2 peptide binding to the PABP1 MLLE domain. P11940. GST-MLLE / FITC-PAM2 fluorescence polarization. inhibition, % at 20 µM. 360,000 compounds, 0.36% hits; in the data active = inhibition above about 35%, passing the limit was not always enough;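 also: plate controls were DMSO wells with GST-MLLE for no effect and wells lacking GST-MLLE protein for full effect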
Starred values were filed as active, the others as inactive; i = inactive; ? = inconclusive; · = not tested or not shown; + = active, no number; [ ] = another dose, or the depositor's remark. Unless noted, no rule for the calls is given here.

SMILES | PABP polyA inh | PERK inhibitor | eIF4H inh | eIF4E 4G PPI | PABP1 MLLE inh
CCCCCC(=O)Nc1ccc(S(=O)(=O)Nc2nccc(C)n2)cc1 | i | 0 | -10 | 1 | 0
Cc1cc(C(=O)CSc2nnc(-c3ccc(OC(F)F)cc3)o2)c(C)n1Cc1cccs1 | + | 1 | 57* | 2 | -118
N#Cc1c2n(c(=S)n(-c3ccccc3[N+](=O)[O-])c1=O)CCCCC2 | i | 0 | 6 | -1 | 51*
CCCCCC#CCC#CCC#CCC#CCCCC(=O)O | i | 1 | 85* | 36* | ·
Cn1c(=O)c2c(SCc3cccc(C(F)(F)F)c3)nc(-c3ccco3)nc2n(C)c1=O | i | 1 | -7 | 4 | 3
O=C(c1ccc(F)cc1)N1CCN=C1c1ccccc1 | i | 1 | -4 | 14 | -4
Nc1cc(S(=O)(=O)N2CCOCC2)ccc1N1CCCCC1 | · | · | · | · | 29
CCCCC[n+]1cccc2c3ccccc3ccc21 | i | 1 | -4 | 13 | -140
O=C(c1n[nH]c2ccccc12)N1CCN(S(=O)(=O)c2ccc(Cl)cc2)CC1 | · | · | · | · | -4
O=C(NP(=O)(N1CCCC1)N1CCCC1)C1=C(N2CCOCC2)/C(=C/c2cccc([N+](=O)[O-])c2)CC1 | i | 1 | 45 | 1 | 2
Cc1ccc(S(=O)(=O)N2CCN(C(C)C(=O)Nc3ccccc3-c3ccccc3)CC2)cc1 (centres undefined) | i | 0 | 7 | 32*[fluorescence artefact?] | -8
O=C(CCNC(=O)c1ccc(Br)cc1)Nc1ccc(S(=O)(=O)Nc2ncccn2)cc1 | · | · | · | · | -25
Cc1ccc(OCC(=O)Nc2ccc(N3CCN(C(=O)c4ccco4)CC3)cc2)cc1 | i | 0 | -7 | 1 | -14
CCCCn1c(N)c(N(CC)C(=O)CSCC(=O)Nc2ccc(OC)cc2)c(=O)[nH]c1=O | · | · | · | · | 14
Cc1cc(F)ccc1NCc1ccc([N+](=O)[O-])cc1 | ? | 0 | -7 | 0 | 4
Nc1nnc(CC(=O)N/N=C/c2cc([N+](=O)[O-])cc(Br)c2O)s1 | + | 0 | 86* | -2 | -86
Cc1cccc(NC(=O)CCS(=O)(=O)c2cccc3nsnc23)c1C | i | 0 | -11 | 10 | 29
COc1ccc(-c2csc(NC(=S)NC(=O)/C=C/c3ccco3)n2)cc1OC | + | 1 | 89* | 22 | 25
Cc1ccc2nc3c(c(N)c2c1)CCN3c1ccccc1 | i | -1 | 51* | 5 | -8
CC(C)Cc1cc(C(=O)NCc2cccs2)no1 | i | 3.4* | -3 | -1 | 0
CN(C)/N=C/C=C1\CC/C(=C\c2ccc(Br)cc2)C1=O | + | 0 | 67* | 10 | -55
O=C(NC(=S)NNS(=O)(=O)c1ccccc1)c1ccc([N+](=O)[O-])cc1 | i | 1 | 10 | 9 | 7
CCNc1oc(-c2ccccc2F)nc1S(=O)(=O)c1ccccc1 | i | · | -12 | · | 5
NC(=O)C1CCN(C2=C(Cl)C(=O)c3ccccc3C2=O)CC1 | i | 2 | 12 | 18 | 38
CCc1c(C)sc(NC(=O)CC#N)c1C#N | + | 0 | 74* | -5 | -16
SMILES | PABP polyA inh | PERK inhibitor | eIF4H inh | eIF4E 4G PPI | PABP1 MLLE inh
C/C(CC(=O)Nc1ccc(Cl)cc1Cl)=N\NC(=O)c1ccncc1 | i | 3.1* | -8 | -5 | -5
Cc1ccc(Sc2ncccc2COC(=O)NC(C)C)cc1 | + | 1 | + | 1 | -14
c1coc(-c2nc3ccccc3nc2-c2ccco2)c1 | + | 1 | 102* | · | 32
CCCOc1ccc(OCCSc2ncccn2)cc1 | i | 1 | 7 | -3 | -6
CCCCOC(=O)C(C)Nc1n[nH]c(=S)[nH]c1=O (centres undefined) | i | 0 | 8 | 0 | ·
O=C(O)C1CCCCC1C(=O)Nc1nc(-c2ccc(Cl)s2)cs1 (centres undefined) | + | 1 | 76* | 12 | 26
O=C(O)c1ccc(CN2C(=O)c3cccc4c([N+](=O)[O-])ccc(c34)C2=O)cc1 | + | · | 81* | · | 51*
COc1cc(CN2CCC(n3nccc3NC(=O)C3CC3)CC2)cc(OC)c1 | i | · | -3 | · | 2
Cc1cccc(/C=N/n2c(C)nnc2C)c1 | i | 3.1* | -2 | 3 | 19
COc1ccc(C2/C(=C(/O)c3ccc(F)cc3)C(=O)C(=O)N2c2ccccn2)cc1OC (centres undefined) | i | · | 9 | · | 11
Cc1ccc(S(=O)(=O)N(CC(=O)NCCSCc2ccco2)c2ccc(F)cc2)cc1 | i | 3.2* | 0 | 0 | ·
Cc1ccc2ccccc2[n+]1CCCS(=O)(=O)[O-] | i | 1 | 6 | 2 | -5
CCOC(=O)CSc1nc2c(c(=O)[nH]c(=O)n2C)n1C/C=C(/C)Cl | i | 0 | 2 | 12 | 37*
COc1ccc(/C=N/n2cnc3c([nH]c4ccc(Br)cc43)c2=O)cc1CN1CCOCC1 | i | 1 | 2 | 41*[fluorescence artefact?] | ·
N#CCCNc1c(Cl)cc(Cl)cc1C(=O)O | i | 0 | 20 | -1 | -15
O=C(Nc1nc2c(Cl)ccc(Cl)c2s1)C1CC1 | i | · | 1 | · | 14
Cc1ccc(S(=O)(=O)N2CCN(c3ccccc3)CC2)cc1C(=O)NC1CCCCC1 | i | · | 0 | · | 0
Cc1cc(C)c(Nc2cc(S(=O)(=O)O)c(N)c3c2C(=O)c2ccccc2C3=O)c(C)c1 | + | 0 | 92 | 56*[fluorescence artefact?] | 15
O=C1/C(=C/c2cccnc2)SC(=S)N1c1ccc(F)cc1 | i | 1 | 2 | -5 | 43*
Cc1nc(SCC(=O)O)c(C#N)c2c1CCCC2 | + | 1 | 108* | 21 | -29
Cn1cc(C(=O)N/N=C/C(Br)=C/c2ccccc2)ccc1=O | i | 0 | -2 | -4 | -18
Cc1ccc(C(=O)O)cc1-c1ccc(/C=C2\SC(=O)N(CC(=O)Nc3ccccc3)C2=O)o1 | i | 0 | 49 | 6 | -21
O=[N+]([O-])c1ccc(-c2ccc(/C=N/c3c(-c4ccco4)nc4ccccn34)o2)c(Cl)c1 | i | 1 | 34 | 3 | ·
O=C(CN1CCN(c2ccc(F)cc2)CC1)Nc1nccs1 | i | · | 8 | · | 10
O=C(CS(=O)(=O)c1cn(CC(=O)N2CCOCC2)c2ccccc12)Nc1ccccc1F | i | · | 3 | · | -1
SMILES | PABP polyA inh | PERK inhibitor | eIF4H inh | eIF4E 4G PPI | PABP1 MLLE inh
Cc1cc(O)c(CN(C)C)c2c1C(=O)/C(=C/c1ccco1)O2 | + | · | 94* | · | 22
CCN(CC(=O)NCc1ccc(Cl)cc1)C(=O)/C=C/c1ccccc1 | i | · | 3 | · | -5
O=C(Nc1ccc(S(=O)(=O)Nc2ncccn2)cc1)c1ccc(Cl)c([N+](=O)[O-])c1 | i | · | -4 | · | -11
COc1ccc(-c2ccc(/C=C3/C(=N)N4C(C)=CSC4=NC3=O)o2)c([N+](=O)[O-])c1 | + | 0 | 91* | 8 | 49
N#CCCN(CCC#N)S(=O)(=O)c1ccc(C(=O)Nc2nnc(C3=COCCO3)o2)cc1 | + | 1 | 82* | -3 | 1
CC(C)C/C(O)=C/c1nc2cc(Cl)ccc2oc1=O | + | 0 | 79* | 0 | 13

From PubChem BioAssay
